The panel holds about 83,000 compounds, 20% with a hit somewhere; the sample as a whole holds those more often.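 For each line, cells grew in 96-well plates with the test compound present at a single concentration for 48 hours.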 Unmarked numbers belong to inactive results. Active and inactive are the calls of the source. How the source made its calls: active means growth percent below 10; inactive means the rest.

What all share (experiment): NCI-60 one-dose screen, 48 h (100 = growth as untreated, 0 = no growth, -100 = all killed)
Holding throughout (conditions): 10 µM unless noted

Experiment [1] concerns T-47D breast.
Experiment [2] concerns BT-549 breast.
The subject of experiment [3] is MDA-MB-435 melanoma.
Experiment [4] concerns MCF7 breast.
Experiment [5] has as its system HCT-116 colon.
Experiment [6] concerns HCC-2998 colon.
The subject of experiment [7] is KM12 colon.
The test system of experiment [8] is SW-620 colon.

On to `CC(=O)Nc1cc2c3c(cccc3c1)-c1ccccc1-2`, for which the growth in experiment [1] is 75.4%; in experiment [2], 64.7%; in experiment [3], 68.4%; in experiment [4] it was 96.9%; in experiment [5], 95.9%; in experiment [6] it was 87.8%. The growth in experiment [7] is 51.1%.
Consider `Cc1cc(-c2ccccc2)cc(C)n1`, for which the growth is 114% in experiment [1]; 113% in experiment [2]; 105% in experiment [3]; 93.5% in experiment [4]; 104% in experiment [5]; 107% in experiment [6]. Further, the growth in experiment [7] was 112%.
In the case of `Cc1cc(=O)[nH]c(/C(=N/Nc2ccccc2)C(=O)c2ccc(Cl)cc2)n1`, the growth in experiment [1] was 77%; in experiment [2], 97.4%; in experiment [3], 108%; in experiment [8], 94.6%; in experiment [4], 90.1%; in experiment [5] it was 86.9%. Besides, the growth in experiment [7] was 102%.
As for `CCCCc1ccc(C(N)=O)nc1`, the growth in experiment [1] was 101%; in experiment [2], 97.8%; in experiment [3], 106%; in experiment [4], 86.9%; in experiment [5], 99.4%; in experiment [6] it was 110%. The growth in experiment [7] is 100%.
As for `O=[N+]([O-])c1cc([N+](=O)[O-])c(N2CCCC2)cc1NN=C(c1ccc(O)cc1)c1ccc(O)cc1`, the growth in experiment [1] was -7.05% (active); in experiment [2] it was 86.6%; in experiment [3], 76.1%; in experiment [8], 107%; in experiment [4], 9.54% (active); in experiment [5] it was 8% (active). In addition, the growth in experiment [7] was 85.7%.
Turning to `O=C(CC(C(=O)c1ccccc1)N1CCN(Cc2ccccc2)CC1)c1ccccc1` (stereo unspecified), the growth in experiment [1] is 45.6%; in experiment [2], 101%; in experiment [3], 109%; in experiment [8], 11.8%; in experiment [4], 52.1%; in experiment [5], 22.8%. The growth in experiment [7] was 101%.
As for `O=C(C(=O)c1cc(Br)ccc1O)c1cc(Br)ccc1O`, the growth in experiment [1] was 8.38% (active); in experiment [2] it was 21.7%; in experiment [3], 49.8%; in experiment [8] it was 66.5%; in experiment [4], 36.5%; in experiment [5], 40.3%. Moreover, in experiment [7], the growth was 48.6%.
Take `COc1ccc(C2CC(c3ccc4c(c3)OCO4)=NN2C=O)cc1` (stereo unspecified): the growth was 99.2% in experiment [1]; 89.1% in experiment [2]; 110% in experiment [3]; 98.6% in experiment [4]; 96.4% in experiment [5]; 102% in experiment [6]. Besides, the growth in experiment [7] was 105%.
On to `C[C@H]1O[C@@H](O[C@H]2[C@@H](O)C[C@H](O[C@H]3[C@@H](O)C[C@H](O[C@H]4CC[C@]5(C)C6CC[C@]7(C)[C@@H](C8=CC(=O)OC8)CC[C@]7(O)C6CC[C@@H]5C4)O[C@@H]3C)O[C@@H]2C)C[C@H](O)[C@@H]1O` (stereo partly specified), for which the growth in experiment [1] was -44.5% (active); in experiment [2] it was -92.5% (active); in experiment [3], -100% (active); in experiment [8], -100% (active); in experiment [4], -41.2% (active); in experiment [5], -96.7% (active). For the same compound, in experiment [7], the growth was -100% (active).
Consider `Cc1cn(C(C=O)OC(C=O)CO)c(=O)[nH]c1=O` (stereo unspecified), for which the growth in experiment [1] is 99.6%; in experiment [2], 107%; in experiment [3] it was 106%; in experiment [4], 95.1%; in experiment [5], 103%; in experiment [6], 119%. Besides, in experiment [7], the growth was 103%.
Take `c1ccc(-c2oc(-c3ccccc3)c3ccccc23)cc1`: the growth in experiment [1] was 101%; in experiment [2], 96.5%; in experiment [3], 107%; in experiment [8] it was 109%; in experiment [4], 122%; in experiment [5] it was 108%. Moreover, in experiment [7], the growth was 105%.
With `COc1cc(/C=C/C(=O)C(C(=O)/C=C/c2ccc(OC(=O)CCNC34CC5CC(CC(C5)C3)C4)c(OC)c2)C(=O)CCNC23CC4CC(CC(C4)C2)C3)ccc1OC(=O)CCNC12CC3CC(CC(C3)C1)C2` (stereo unspecified), the growth in experiment [1] is 41.6%; in experiment [2] it was -24.2% (active); in experiment [3] it was -29.9% (active); in experiment [8], -22.7% (active); in experiment [4], 14.4%; in experiment [5], -48.8% (active). In experiment [7], the growth is -5.8% (active).
`Cc1ccc(/C=C/C(=O)c2ccc(F)cc2)s1`: the growth is 62.9% in experiment [1]; 76.7% in experiment [2]; 52.1% in experiment [3]; 35.9% in experiment [4]; 25.8% in experiment [5]; 88% in experiment [6]. Also, in experiment [7], the growth is 67.3%.
Turning to `COc1cccc(CCN2C(=O)CCC3=C2CCC3=O)c1`, the growth in experiment [1] is 102%; in experiment [2] it was 101%; in experiment [3], 107%; in experiment [4] it was 103%; in experiment [5] it was 97.7%; in experiment [6], 104%.
For `Nc1nc(NC2CC2)c2ncn(C3C=CC(CO)C3)c2n1` (stereo unspecified), the growth in experiment [1] is 110%; in experiment [2], 115%; in experiment [3], 105%; in experiment [8] it was 106%; in experiment [4], 107%; in experiment [5] it was 109%. For the same compound, the growth in experiment [7] is 99.7%.
Turning to `COc1c(O)cc2c(c1CC=C(C)C)OC(=O)c1c(cc(O)c(CC=C(C)C)c1O)O2`, the growth in experiment [1] was 49.3%; in experiment [2] it was 78.2%; in experiment [3] it was 60.3%; in experiment [4], 10.6%; in experiment [5], 26.8%; in experiment [6] it was 24.5%. The growth in experiment [7] was 7.76% (active).
`COc1cc2c(cc1OC)C(=O)/C(=C/c1cccc(OCC(=O)c3ccccc3)c1)C2`: the growth in experiment [1] was 55.2%; in experiment [2], 49.4%; in experiment [3], 110%; in experiment [4], 60.7%; in experiment [5], 64.6%; in experiment [6], 111%. Moreover, in experiment [7], the growth was 170%.
On to `CN1CCN(CCCCCN=c2cc3c(=O)n(CCCCCN4CCN(C)CC4)c(=O)c4c(NCCCCCN5CCN(C)CC5)cc5c(O)n(CCCCCN6CCN(C)CC6)c(=O)c2c5c4-3)CC1`, for which the growth in experiment [1] is 16.5%; in experiment [2], 11.4%; in experiment [3], -41.5% (active); in experiment [4], -6.01% (active); in experiment [5], 2.16% (active); in experiment [6], 29.1%. In addition, the growth in experiment [7] is 2.69% (active).
Take `COc1cccc(/C=C2\Cc3ccccc3C2=O)c1`: the growth was 100% in experiment [1]; 103% in experiment [2]; 96.7% in experiment [3]; 58.8% in experiment [4]; 96.3% in experiment [5]; 105% in experiment [6]. In addition, in experiment [7], the growth is 95.2%.
Take `COc1ccc2c(c1)sc1nc(-c3ccc(Br)cc3)cn12`: the growth in experiment [1] is 85%; in experiment [2] it was 120%; in experiment [3] it was 103%; in experiment [4], 80.4%; in experiment [5] it was 92.4%; in experiment [6], 115%. The growth in experiment [7] is 102%.
Take `CCCCCCCSc1ncnc2[nH]ncc12`: the growth is 51.9% in experiment [1]; 88.4% in experiment [2]; 61.9% in experiment [8]; 81.7% in experiment [4]; 62.7% in experiment [5]; 119% in experiment [6]. In addition, the growth in experiment [7] is 83.2%.
As to `COc1ccc(-c2nc3sc4c(c3c(=O)[nH]2)CCCCCC4)cc1`, the growth in experiment [1] is 64.2%; in experiment [2] it was 75.3%; in experiment [3], 2.83% (active); in experiment [4], 54.1%; in experiment [5], 33.9%; in experiment [6], 80.9%. Also, in experiment [7], the growth is 34.8%.
With `CCN(Cc1cccc(S(=O)(=O)[O-])c1)c1ccc(C(=C2C=CC(=[N+](CC)Cc3cccc(S(=O)(=O)O)c3)C=C2)c2ccccc2S(=O)(=O)O)cc1`, the growth in experiment [1] is 90.3%; in experiment [3], 94.2%; in experiment [8], 103%; in experiment [4], 90.2%; in experiment [5], 95.1%; in experiment [6], 97.8%. The growth in experiment [7] is 94.4%.
For the compound `C1=C(Cc2ccccc2)n2cnc3ncnc(c32)S1`, the growth is 29.6% in experiment [1]; 26.5% in experiment [3]; 69% in experiment [8]; 20.3% in experiment [4]; 57.1% in experiment [5]; 70.2% in experiment [6]. Besides, the growth in experiment [7] is 69.6%.
Turning to `CS(=O)(=O)N1CCN(Cc2cc3nc(-c4cccc5[nH]ncc45)nc(N4CCOCC4)c3s2)CC1` (tested in a mixture with another compound), the growth in experiment [1] was -7.59% (active); in experiment [3], 15.9%; in experiment [8] it was 40.8%; in experiment [4], 6.96% (active); in experiment [5] it was 23.8%; in experiment [6], -9.43% (active). The growth in experiment [7] was 24.8%.
In the case of `COc1cccc(-c2nc3cc(NC(=O)c4ccc(Cl)c(C#N)c4)ccc3o2)c1`, the growth in experiment [1] was -20.4% (active); in experiment [3] it was -73.3% (active); in experiment [8] it was 46.9%; in experiment [4], 8% (active); in experiment [5], -92.2% (active); in experiment [6], 29.6%. Moreover, the growth in experiment [7] is -51.8% (active).

These data come from PubChem BioAssay (NCI).
